# Results published in PubChem BioAssay (Tox21).
# Results filed as inconclusive are left out. A call without a number means that no potency is given here. Active and inactive are the calls of the source. Calls follow the shape of the dose curve; as a rule, active = well fitted curve in the direction sought with a large enough effect in the repeat runs; inconclusive = weak or mixed curves; inactive = no such curve, though single readings can be large; an effect the other way counts as inactive or inconclusive.
# Biological target: Luciferin 4-monooxygenase (Photinus pyralis) (UniProt P08659)
# Sequence (P08659 whole entry, looked up): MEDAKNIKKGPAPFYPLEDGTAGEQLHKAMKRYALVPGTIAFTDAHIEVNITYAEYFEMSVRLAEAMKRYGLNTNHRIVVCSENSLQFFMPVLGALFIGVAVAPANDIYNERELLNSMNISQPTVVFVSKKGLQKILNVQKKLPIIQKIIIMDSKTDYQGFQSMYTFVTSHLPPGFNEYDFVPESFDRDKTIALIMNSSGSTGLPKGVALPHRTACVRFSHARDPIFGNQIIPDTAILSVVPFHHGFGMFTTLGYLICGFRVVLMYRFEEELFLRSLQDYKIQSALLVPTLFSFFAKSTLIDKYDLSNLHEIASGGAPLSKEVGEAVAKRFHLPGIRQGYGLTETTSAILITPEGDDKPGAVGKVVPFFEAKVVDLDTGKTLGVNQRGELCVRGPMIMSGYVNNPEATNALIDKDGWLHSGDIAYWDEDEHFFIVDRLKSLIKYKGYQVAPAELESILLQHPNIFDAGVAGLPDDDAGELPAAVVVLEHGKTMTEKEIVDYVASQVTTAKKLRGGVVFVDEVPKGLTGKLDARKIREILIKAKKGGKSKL
# Test: qHTS assay to identify small molecule inhibitors of firefly luciferase (AID 1224835); also: nearly all actives have a fitted effect of over 25% in size
# Settings: purified P. pyralis luciferase, luminescence inhibition; series mostly up to 115 µM
# In short: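 Biochemical qHTS: compounds run as interplate titrations against purified firefly enzyme, with D-luciferin and ATP each at its KM concentration. Light output recorded by CCD imaging.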
row,Compound,Potency
1,CC1CC(CC2CCC(N)C(C)C2)CCC1N (stereo not drawn),inactive
2,NS(=O)(=O)C(F)(F)C(F)(F)C(F)(F)C(F)(F)C(F)(F)C(F)(F)C(F)(F)C(F)(F)F,inactive
3,O=S1OC[C@@H]2[C@H](CO1)[C@]1(Cl)C(Cl)=C(Cl)[C@@]2(Cl)C1(Cl)Cl (stereo partly drawn),inactive
4,O=C1NCN(c2ccccc2)C12CCN(CCCOc1ccc(F)cc1)CC2,inactive

# System: not listed separately
# Test: qHTS assay to identify small molecule agonists of the constitutive androstane receptor (CAR) signaling pathway - cell viability counter screen (AID 1224836); also: nearly all actives have a fitted effect of over 45% in size; also: potency is read from the fitted curve at half-maximal effect
# Settings: HepG2-CYP2B6-hCAR viability, CellTiter-Fluor, 23 h, PK11195 added to every well; series mostly up to 92.4 µM
# In short: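 Double-stable HepG2 hepatoma cells (hCAR plus CYP2B6-2.2kb) are treated for 23 h at 37 C with test compounds in 15-point concentration series. PK11195 at 0.75 uM final is co-added. Cell viability is quantified by CellTiter-Fluor.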
row,Compound,Potency
1,O=C1CN=C(c2ccccc2)c2cc(Cl)ccc2N1CC1CC1,inactive
2,CC(c1ccc(O)cc1)(c1ccc(O)cc1)c1ccc(O)cc1,inactive
3,CC[C@H]1C[C@H]2[C@@H]3CCC4=CC(=O)CC[C@@H]4[C@H]3CC[C@]2(C)[C@H]1O,inactive
4,COc1nn(CSP(=S)(OC)OC)c(=O)s1,inactive
5,COC(=O)C(C)N(C(=O)Cc1ccccc1)c1c(C)cccc1C (stereo not drawn),inactive
6,O=C(NCc1cccnc1)Nc1ccc([N+](=O)[O-])cc1,inactive
7,O=C(CBr)c1ccccc1,inactive
8,N#CCC#N,48.6 µM (active)
9,O=C(O)C1(c2ccc3c(c2)OC[C@H](Cc2ccc(-c4ccccc4)cc2)[C@H]3O)CCCC1,inactive
10,Clc1ccc(C(OCCN2CCCCC2)c2ccccc2)cc1 (stereo not drawn),inactive
11,CC1(C)CCC(Cc2ccc(Cl)cc2)C1(O)Cn1cncn1 (stereo not drawn),inactive
12,CCCN(CCC)c1c([N+](=O)[O-])cc(S(C)(=O)=O)cc1[N+](=O)[O-],inactive
13,COP(=O)(OC)O/C(=C/Cl)c1cc(Cl)c(Cl)cc1Cl,inactive
14,CN1C[C@H](CNC(=O)OCc2ccccc2)C[C@@H]2c3cccc4c3c(cn4C)C[C@H]21,inactive
